EBV gp42 block – inhibitors of Epstein-Barr virus glycoprotein 42 | inhibition, % (tested at 21.74 µM) | Q1HVG2 | 0.42% of 220,000 active | Fluorescence polarization binding assay, mP read-out; in the data active means inhibition above about 50%
ZTA counter – counter-screen for EBNA-1 inhibitors: inhibitors of Epstein-Barr virus ZTA | P03206 | ZTA-DNA binding, fluorescence polarization | inhibition, % at 11 µM | 0.15% of 320,000 active; in the data active means inhibition above about 33%
Target sequence (P03206 whole entry, looked up): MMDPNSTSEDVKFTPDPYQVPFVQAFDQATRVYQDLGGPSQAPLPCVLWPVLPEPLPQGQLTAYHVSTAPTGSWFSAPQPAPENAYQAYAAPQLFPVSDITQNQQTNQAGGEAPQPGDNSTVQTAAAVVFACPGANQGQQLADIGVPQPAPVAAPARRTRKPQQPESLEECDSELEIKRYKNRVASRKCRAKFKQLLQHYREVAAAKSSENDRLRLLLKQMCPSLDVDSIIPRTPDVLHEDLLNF
MEX-5 binding – C. elegans MEX-5 TCR-2 RNA binding activity. MEX-5/FITC-TCR2 RNA binding, fluorescence polarization; stronger effect = lower value. activity score (negative = inhibition of binding), % at 10 µM. 0.38% of 300,000 active. AID 1832;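 active means inhibition past about -25% in most replicates, and total fluorescence under double the plate's negative control median, limit read from the data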
EBNA-1 inh – blocks EBNA-1 binding to DNA; EBNA-1 DNA binding, fluorescence polarization; inhibition, % at 14.8 µM; 0.34% of 300,000 active; in the data active means inhibition above about 28%
EBNA-1 confirm – EBNA-1 (EBV) inhibition, confirmation. shares compounds with EBNA-1 inh. 35% of 830 active. Recombinant EBNA-1 DBD, Cy5-DNA fluorescence polarization. AID 2292. inhibition, % at 14.8 µM;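 active means mean inhibition across replicates above a set limit taken from the earlier primary screen, cut at about 28% in these data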
ZTA DNA inh trip – blocks Epstein-Barr virus ZTA in triplicate, EBNA-1 counter-screen. shares compounds with EBNA-1 inh. Zta-ZRE DNA binding, Cy5 fluorescence polarization. inhibition, % at 11.1 µM. 830 tested, under 10 active;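 active means mean inhibition over triplicates above a set limit taken from the primary EBNA-1 screen, cut at about 37% in these data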;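 further: purified full length Zta protein with Cy5 labeled ZRE DNA probe; inhibitors lower polarization by freeing the labeled DNA probe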
Numbers stand for hits. This is a sample that favours compounds with a hit; in the whole collection about 1% have one here.

`O=C(C[n+]1ccccc1)N/N=C/c1cc(Br)ccc1O` gave ZTA counter inactive, MEX-5 binding inactive and EBNA-1 inh inactive.
`Nc1ccc(C(=O)O)c(O)c1` gave EBV gp42 block inactive, ZTA counter inactive, MEX-5 binding inactive and EBNA-1 inh inactive.
`CC(=O)N1CCN=C1SCc1ccc(C(F)(F)F)cc1` gave ZTA counter inactive, MEX-5 binding inactive, EBNA-1 inh 40.5, EBNA-1 confirm inactive and ZTA DNA inh trip inactive.
Screening CCOc1ccc(OCCOC(=O)CN(C)S(=O)(=O)c2ccc(NC(C)=O)cc2)cc1 returned ZTA counter inactive, MEX-5 binding inactive and EBNA-1 inh inactive.
`Cc1cccc(N2C(=O)c3ccccc3C2=O)n1` gave ZTA counter inactive, MEX-5 binding inactive and EBNA-1 inh inactive.
Cc1cc(=O)oc2c3c(cc(OCC(=O)N4CCC[C@H]4C(=O)O)c12)OC(C)(C)CC3 was read as ZTA counter inactive, MEX-5 binding inactive, EBNA-1 inh 174, EBNA-1 confirm inactive and ZTA DNA inh trip inactive.
For c1ccc(CNc2c3ccccc3nc3ccccc23)cc1 the results were ZTA counter inactive, MEX-5 binding inactive and EBNA-1 inh inactive.
COC(=O)[C@H](Cc1ccccc1)NC(=O)O[C@H]1C(=O)c2ccc(OC)cc2O[C@@H]1c1ccc2c(c1)OCO2 was read as EBV gp42 block inactive, ZTA counter inactive, MEX-5 binding inactive, EBNA-1 inh 28.7, EBNA-1 confirm inactive and ZTA DNA inh trip inactive.
Screening CCC(=O)Nc1ccc(NC(=S)NC(=O)/C=C/c2ccco2)cc1 returned ZTA counter inactive, MEX-5 binding inactive and EBNA-1 inh inactive.
For COc1cc(NC(=O)c2cnc(N)s2)cc(C(=O)Nc2cccc(C(F)(F)F)c2)c1 the results were EBV gp42 block inactive, ZTA counter inactive, MEX-5 binding inactive and EBNA-1 inh inactive.
Screening COc1cccc(CNS(=O)(=O)c2cc(CN3C(=O)c4cccnc4C3=O)ccc2OC)c1 returned ZTA counter inactive, MEX-5 binding inactive and EBNA-1 inh inactive.
COc1cc2[nH]c(=O)n(Cc3ccccc3Cl)c(=O)c2cc1OC was read as EBV gp42 block inactive, ZTA counter inactive, MEX-5 binding inactive, EBNA-1 inh 39.4, EBNA-1 confirm inactive and ZTA DNA inh trip inactive.
N#C/C(=C(/O)COC(=O)CSc1ccc2ccccc2c1)c1nc2ccccc2[nH]1 was read as EBV gp42 block inactive, ZTA counter inactive, MEX-5 binding inactive, EBNA-1 inh 39.1, EBNA-1 confirm inactive and ZTA DNA inh trip inactive.
Screening COc1cc(-c2nc3n(n2)C(c2ccncc2)C2=C(CCCC2=O)N3)cc(OC)c1OC (stereo not given) returned EBV gp42 block inactive, ZTA counter inactive, MEX-5 binding inactive and EBNA-1 inh inactive.
C/C(=N/NC(=O)c1ccncc1)c1ccc(NC(=O)c2ccc(Cl)cc2Cl)cc1 was read as ZTA counter inactive, MEX-5 binding inactive, EBNA-1 inh 36.5, EBNA-1 confirm 30.8 and ZTA DNA inh trip inactive.
Screening CCOC(=O)C1=C(COC(=O)Cc2ccccc2F)NC(=O)NC1C (stereo not given) returned ZTA counter inactive, MEX-5 binding inactive and EBNA-1 inh inactive.
`Cc1nn(CC(=O)NCc2cccc3ccccc23)c(=O)c2ccccc12` gave EBV gp42 block inactive, ZTA counter inactive, MEX-5 binding inactive, EBNA-1 inh 31, EBNA-1 confirm inactive and ZTA DNA inh trip inactive.
Screening COc1cc(C(=O)Oc2ccc(/C=N/NC(=O)c3ccncc3)cc2)cc(OC)c1OC returned ZTA counter inactive, MEX-5 binding inactive, EBNA-1 inh 34, EBNA-1 confirm inactive and ZTA DNA inh trip inactive.
CC(=O)Oc1cccc(C2C3=C(CC(C)(C)CC3=O)Nc3ccccc3N2C(C)=O)c1 (stereo not given) was read as ZTA counter inactive, MEX-5 binding inactive and EBNA-1 inh inactive.
`CCOc1ccc(C(=O)NCCCCNC(=O)c2ccc(OCC)cc2)cc1` gave ZTA counter inactive, MEX-5 binding inactive, EBNA-1 inh 28, EBNA-1 confirm inactive and ZTA DNA inh trip inactive.
Screening CC(C)CCn1c(O)c(N=Nc2ccccn2)c2ccccc21 returned EBV gp42 block inactive, ZTA counter inactive, MEX-5 binding inactive and EBNA-1 inh inactive.
O=C(Nc1nnc(SCCC2OCCO2)s1)C1CC(=O)N(c2ccc(F)cc2)C1 (stereo not given) was read as ZTA counter inactive, MEX-5 binding inactive and EBNA-1 inh inactive.
`CCOC(=O)N=S(=O)(Oc1ccc([N+](=O)[O-])cc1)c1ccccc1` (stereo not given) gave EBV gp42 block inactive, ZTA counter inactive, MEX-5 binding inactive, EBNA-1 inh 136.6, EBNA-1 confirm inactive and ZTA DNA inh trip inactive.

Screening results (PubChem)
